PMC13494018

Molecular target: CD276, Q5ZPR3
Sequence (Q5ZPR3 whole entry): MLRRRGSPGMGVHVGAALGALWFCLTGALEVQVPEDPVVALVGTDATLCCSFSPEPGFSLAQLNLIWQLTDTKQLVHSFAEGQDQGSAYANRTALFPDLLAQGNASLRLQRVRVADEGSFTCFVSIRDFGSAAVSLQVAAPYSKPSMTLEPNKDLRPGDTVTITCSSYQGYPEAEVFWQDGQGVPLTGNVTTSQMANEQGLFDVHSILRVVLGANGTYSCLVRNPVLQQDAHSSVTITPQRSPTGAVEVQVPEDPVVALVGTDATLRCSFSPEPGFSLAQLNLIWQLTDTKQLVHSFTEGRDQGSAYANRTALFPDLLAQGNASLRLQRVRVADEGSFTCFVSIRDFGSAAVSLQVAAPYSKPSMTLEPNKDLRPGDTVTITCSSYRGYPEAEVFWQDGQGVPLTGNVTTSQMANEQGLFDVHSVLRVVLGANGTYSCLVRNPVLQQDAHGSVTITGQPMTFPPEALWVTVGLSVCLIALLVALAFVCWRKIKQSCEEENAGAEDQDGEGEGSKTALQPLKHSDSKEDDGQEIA

Binder | binding in a display sort
d1r7_design_ppi_493_dldesign_0_cycle0_af2pred (protein) SMLKEKEEAEKKRERVEKLIKEAEEAAKEAEKIDPVSGRGLRGMVEAARRLMEEGNLEAAEKLAQVALDAAAGLAAAA | not found (inactive)
d1r7_design_ppi_522_dldesign_0_cycle1_af2pred (protein) DPNEKARQLMNDAFQQATKLRAAGAANPATAAQDTAQGVQAVNEAKKKAAELASPEYAGKIEEMAKQLTSIISV | not found (inactive)
d1r7_design_ppi_529_dldesign_0_cycle1_af2pred (protein) DELEKAIKEAEKYIEELKKTIKEGVKNPEEALKLAEEAEKEGEKAAALGIVGAGVGQLAKAAAQALRNKIAA | not found (inactive)
d1r7_design_ppi_538_dldesign_0_cycle0_af2pred (protein) MEEVKKKAEEAKKEIEKLYEEALKYAKEGDIEKAAEYISKMREKGLEAAEEVPELAEEILAYTGRKALEALLELGKASL | not found (inactive)
d1r7_design_ppi_562_dldesign_0_cycle1_af2pred (protein) SEKAEKLKKETLEKAEKAVKEAEASPDPKEGIKILSEAAREAARAAAESPEAGSAALALTVSAMEEFAAKARA | not found (inactive)
d1r7_design_ppi_609_dldesign_0_cycle0_af2pred (protein) SELAEQALAAAESLIAEALRAAAEDPARAARLFASAKAVAEALKKIDPKLGEELLKKVEAAEAEAKAAIA | not found (inactive)
d1r7_design_ppi_628_dldesign_0_cycle1_af2pred (protein) AEALLKEAEEVKARAAELAATGPEGIVEAAKLVAEMRRKGVENPEVRERVDALYREASAEIARQQRAWIAQQAAAR | not found (inactive)
d1r7_design_ppi_640_dldesign_0_cycle1_af2pred (protein) AQQAVQQTQKVVDETKEVYERAKKEGSPEVAEKLKELLAQAQNNLQMAQAGGAEAAQLMYQNAKKIYEEAKKYAEEEIKKEKE | not found (inactive)
d1r7_design_ppi_677_dldesign_0_cycle0_af2pred (protein) VEEKIRGIEEAGRLGAEASPELAAEIEAFTKRAVEAARASGDEAVAGAALQAASLALIGAAWYAVDPEKGAAVLARARARLEALIA | not found (inactive)
d1r7_design_ppi_682_dldesign_0_cycle1_af2pred (protein) ATAEQIQQVKNYAKAAIQAVKNAAASDKAEALAVAKIFADALLKQGKLTTPEAAKEAEKAAKEILATAKALAA | not found (inactive)
d1r7_design_ppi_702_dldesign_0_cycle0_af2pred (protein) SAEKETNLANAKGYLALAKAYTKGATYYATKEGDLEKAKELYEKAKEASKLAIEAAAKAGPEAAAKAKAEADEIDKENEKALKEAE | not found (inactive)
d1r7_design_ppi_719_dldesign_0_cycle0_af2pred (protein) SGAKAAIAAAKHNIKQAKKLLEEGDVEGALGHIKLAELATKAAEAEAKAAGDKEALKKAEELKKEVEELKKEAEKKKK | not found (inactive)
d1r7_design_ppi_719_dldesign_0_cycle1_af2pred (protein) SGAQAAVAAAQANLRQAKQLLEEGDYEGALGHIKLAKLAADAAKKQATAAGDQAAIDQATALQKEAEELEKEAKKALE | not found (inactive)
d1r7_design_ppi_733_dldesign_0_cycle0_af2pred (protein) MEEALKALEEAEEAAREAGDEESAEILEKAREEVKAGTPSEGALTVARAAAEAVARARAAGNEDLADRVRALANRAIAALSRAAIA | not found (inactive)
d1r7_design_ppi_733_dldesign_0_cycle1_af2pred (protein) VEEALKALEEAAKAAKEAGDEESAKILKEALEKVKAGTPAEGALTIAEKSAEAVKRALEKGNEELAEKILKLGQKAIAALSKAAIA | not found (inactive)
d1r7_design_ppi_806_dldesign_0_cycle1_af2pred (protein) AKEEALRTLKSAAELAKVAADIAANVDPELAKKAKELAEKAKKLAEEAKKASEEEAKKLLEEGKKLLEEVRALTAEVARLAVAA | not found (inactive)
d1r7_design_ppi_815_dldesign_0_cycle0_af2pred (protein) MEDLEELLRLIAEAQRALKTDAEEGIKLAEEAAKKAEELGLEKAAKLLKEAAKAAKTDAEEGIRLLNQAATQAAREYSEK | not found (inactive)
d1r7_design_ppi_855_dldesign_0_cycle0_af2pred (protein) SAAAAQARAVARMAAAAAESGVDAAEVLAVVTGAAQQLAADPAALQAMLDTLTALAAASTPEAAAVLAAAAAAVAAVLA | not found (inactive)
d1r7_design_ppi_855_dldesign_0_cycle1_af2pred (protein) SAAAAQARAVANTAAAAAKQGVPAEEVVALVEGAAKTLAGDPAALQAMIDTLAELAKASTPEAAATLNKAAEAVKKVLA | not found (inactive)
